What was measured:
[1] = test system: Vero E6 infected with SARS-CoV-2; test: morphology score (similarity to uninfected cells); higher = more like uninfected cells; settings: 24 h
[2] = test system: Vero E6 infected with SARS-CoV-2; test: SARS-CoV-2 infection rate relative to infected DMSO; higher = more infection, active = 60 or less; settings: 24 h

SMILES	morphology score [1]	SARS-CoV-2 infection rate [2]
CC(C)(Sc1ccc(CCN(CCCCC2CCCCC2)C(=O)NC2CCCCC2)cc1)C(=O)O (10 µM)	0.13	117% (inactive)
O=S(=O)(O)CCSSCCS(=O)(=O)O [dimesna] (10 µM)	0.144	104% (inactive)
CC1=C(/C=C/C(=C/C=C/C(C)=C/C(=O)O)c2ccc(C)cc2)C(C)(C)CCC1 (10 µM)	0.171	106% (inactive)
CNC(=S)C1(c2ccccn2)CCCS1 (stereo not drawn) [picartamide] (10 µM)	-0.0189	106% (inactive)
CC(=C(CCOC(=O)C(C)C)SSC(CCOC(=O)C(C)C)=C(C)N(C=O)Cc1cnc(C)nc1N)N(C=O)Cc1cnc(C)nc1N (stereo in doubt) [sulbutiamine] (10 µM)	0.0249	100% (inactive)
O=c1n(CC2CO2)c(=O)n(CC2CO2)c(=O)n1CC1CO1 (stereo not drawn) [teroxirone] (10 µM)	-0.0418	115% (inactive)
C#C[C@]1(O)CC[C@H]2[C@@H]3CCC4=C(CCC(=O)C4)[C@H]3CC[C@@]21C [noretynodrel] (10 µM)	0.0184	108% (inactive)
Cc1cc(C(=O)NOCCO)c(Nc2ccc(I)cc2F)n(C)c1=O (10 µM)	-0.0952	107% (inactive)
CNC(=O)c1c(-c2ccc(F)cc2)oc2cc(N(CCO)S(C)(=O)=O)c(C3CC3)cc12 [nesbuvir] (10 µM)	0.111	104% (inactive)
CC(C)CNc1ccnc(NCc2csc(-c3ccccc3)n2)n1 (0.833333 µM)	-0.0256	106% (inactive)
Cc1cc(C)nc(NS(=O)(=O)c2ccc(NC(=S)NC(=O)COc3ccc(Br)cc3Cl)cc2)n1 (10 µM)	0.0709	108% (inactive)
CC(=O)Nc1ccc(C(=O)Nc2ccccc2N)cc1 [tacedinaline] (0.833333 µM)	-0.0863	110% (inactive)
COCCOc1ccc2c(c1)ncn2-c1ccc2cccc(N3CCC(N)CC3)c2n1 (0.833333 µM)	-0.0191	106% (inactive)
NC(=O)c1cn(Cc2c(F)cccc2F)nn1 [rufinamide] (10 µM)	0.218	102% (inactive)
Cc1ccsc1/C=C/C1=NCCCN1C [morantel] (10 µM)	-0.00401	99.5% (inactive)
CC[C@@H](C)CNCC(=O)N1CCc2sccc2[C@@H]1COc1cccc(C)c1 (10 µM)	0.447	58.5% (active)
CN1CCN(CCCN2c3ccccc3Sc3ccc(S(=O)(=O)N(C)C)cc32)CC1 [thioproperazine] (10 µM)	0.251	102% (inactive)
CC(C(=O)O)c1ccc2c(c1)CC(=O)c1ccccc1S2 (stereo not drawn) [zaltoprofen] (10 µM)	0.241	104% (inactive)
CC1(C)S[C@@H]2[C@H](NC(=O)C(C(=O)O)c3ccccc3)C(=O)N2[C@H]1C(=O)O (stereo partly drawn) [carbenicillin] (10 µM)	0.0766	104% (inactive)
CS(=O)(=O)c1ccc(-c2nnc(/C=C/c3nnc(-c4ccc(C#N)cc4)o3)n2-c2ccccc2Cl)nc1 (10 µM)	0.0833	99% (inactive)
CC(=O)c1ccc2c(c1)C(=O)C1(CC1)O2 [spizofurone] (10 µM)	-0.0677	112% (inactive)
C[C@]12CC[C@@H](O)C[C@H]1CC[C@@H]1[C@@H]2CC[C@]2(C)C(=O)CC[C@@H]12 [3-alpha-hydroxy-5-beta-androstan-17-one] (10 µM)	0.223	102% (inactive)

SMILES	morphology score [1]	SARS-CoV-2 infection rate [2]
COc1cc2c(cc1F)C(c1ccccc1Cl)=Nc1c(n[nH]c1C)N2 (10 µM)	-0.191	104% (inactive)
Cc1ccc(=O)n(-c2ccc(O)cc2)c1 (10 µM)	-0.0543	94.5% (inactive)
Cn1cnc(N)c2ncnc1-2 [3-methyladenine] (10 µM)	0.258	93% (inactive)
C[C@@H]1COCCN1c1cc(=O)n2c(n1)N(Cc1cncc(Cl)c1)[C@H](C(F)(F)F)CC2 (0.833333 µM)	0.55	70% (inactive)
CCC[C@@H]1CC(=O)N([C@@H](CC)C(N)=O)C1 [Brivaracetam] (10 µM)	0.0266	111% (inactive)
O=C(CCCN1CC=C(n2c(=O)[nH]c3ccccc32)CC1)c1ccc(F)cc1 [droperidol] (10 µM)	0.0599	112% (inactive)
Nc1nc(O)c2[nH]nnc2n1 [azaguanine-8] (0.833333 µM)	0.322	51.5% (active)
N#Cc1c(N(CC(=O)O)CC(=O)O)sc(C(=O)O)c1CC(=O)O [Strontium Ranelate] (10 µM)	-0.000723	107% (inactive)
c1ccc(COCCCc2c[nH]cn2)cc1 [proxyfan] (10 µM)	-0.149	115% (inactive)
Cc1ccccc1C(=O)c1ccc(Nc2ccc(Br)cc2N)cc1Cl (10 µM)	-0.138	102% (inactive)
CC(=O)N(CC(O)CO)c1c(I)c(C(=O)NCCO)c(I)c(C(=O)NCC(O)CO)c1I (stereo not drawn) [ioxilan] (10 µM)	0.00249	114% (inactive)
CO[C@H]1/C=C\C=C(/C)C(=O)NC2=CC(=O)C(NCCN(C)C)=C(C[C@@H](C)C[C@H](OC)[C@H](O)[C@@H](C)/C=C(\C)[C@@H]1OC(N)=O)C2=O [alvespimycin] (10 µM)	0.255	91% (inactive)
O=C(O)c1ccc2cc(-c3ccc(O)c(C45CC6CC(CC(C6)C4)C5)c3)ccc2c1 (0.833333 µM)	0.226	87.5% (inactive)
CCCCOc1ccc(C(=O)CCN2CCCCC2)cc1 [dyclonine] (10 µM)	0.347	91.5% (inactive)
C=C1/C(=C\C=C2/CCC[C@]3(C)[C@@H]([C@H](C)/C=C/[C@H](C)C(C)(C)O)CC[C@@H]23)C[C@@H](O)C[C@@H]1O [ercalcitriol] (10 µM)	0.0324	97.5% (inactive)
CC(C)(N)Cc1ccccc1 [phentermine] (10 µM)	-0.154	118% (inactive)
C=CCN1C[C@H](C)N([C@H](c2ccc(C(=O)N(CC)CC)cc2)c2cccc(OC)c2)C[C@H]1C (10 µM)	-0.00563	106% (inactive)
Cc1nccn1CC1CCc2c(c3ccccc3n2C)C1=O (stereo not drawn) [ondansetron] (10 µM)	0.253	90% (inactive)
CCCCCCNC(=O)Nc1ccc(S(=O)(=O)Nc2ccc(CCNC[C@H](O)COc3ccc(O)cc3)cc2)cc1 (10 µM)	-0.167	112% (inactive)
C[C@@H]1C[C@@H]([C@H](O)CC2CC(=O)NC(=O)C2)C(=O)[C@@H](C)C1 [cycloheximide] (10 µM)	0.392	69% (inactive)
NCCCC[C@H](NC(=O)[C@@H](Cc1cc(Br)c(O)c(Br)c1)NC(=O)N1CCC(N2Cc3ccccc3NC2=O)CC1)C(=O)N1CCN(c2ccncc2)CC1 (10 µM)	0.0352	110% (inactive)
CCCN(CCC)[C@H]1CCc2ccc(O)cc2C1 [7-hydroxy-DPAT] (10 µM)	-0.355	122% (inactive)

SMILES	morphology score [1]	SARS-CoV-2 infection rate [2]
CCNC(=O)c1n[nH]c(-c2cc(Cl)c(O)cc2O)c1-c1ccc(OC)cc1 (10 µM)	0.0403	104% (inactive)
CCc1ccc2c(-c3cccc(Cl)c3)nc(=O)n(CC)c2n1 (10 µM)	0.375	100% (inactive)
Cn1cc(/C=C2\C(=O)Nc3cccnc32)c2ccccc21 (10 µM)	-0.0337	92.5% (inactive)
C[C@@]1(O)[C@H](O)[C@@H](CO)O[C@H]1n1cnc2c(NC3CCCC3)nc(Cl)nc21 (10 µM)	0.0826	102% (inactive)
COC(=O)c1ccc(O)cc1 [methylparaben] (10 µM)	-0.112	114% (inactive)
COc1cc(-c2ccc(=O)[nH]n2)ccc1OC(F)F [zardaverine] (10 µM)	0.289	83.5% (inactive)
Cc1nc(=O)c2cc(CN(C)c3ccc(C(=O)N[C@@H](CCC(=O)O)C(=O)O)s3)ccc2[nH]1 [raltitrexed] (0.833333 µM)	-0.207	104% (inactive)
CC(C)(C)NCC(O)c1cc(Br)no1 (stereo not drawn) [broxaterol] (10 µM)	-0.00593	112% (inactive)
COc1ccc(COc2ccc(Cc3cnc(N)nc3N)cc2OC)cc1 (10 µM)	-0.072	112% (inactive)
O=C(NO)C1(CS(=O)(=O)c2ccc(Oc3ccc(Cl)cc3)cc2)CCOCC1 (10 µM)	0.0418	98.5% (inactive)
CN(N=O)C(=O)N[C@@H](C=O)[C@@H](O)[C@H](O)[C@H](O)CO [streptozotocin] (10 µM)	0.0397	96% (inactive)
CC(C)N(CCC(=O)c1ccc2ccccc2c1)Cc1ccccc1 (10 µM)	0.0866	104% (inactive)
C[C@H]1CC[C@H](n2c3cnccc3c3cnc(Nc4ccc5c(n4)CCN(C(=O)CO)C5)nc32)CC1 (10 µM)	0.0031	110% (inactive)
CC(CCc1ccc(O)cc1)NCCc1ccc(O)c(O)c1 (stereo not drawn) [dobutamine] (10 µM)	-0.179	113% (inactive)
CC(=O)OCC(=O)[C@@]1(O)CC[C@H]2[C@@H]3CCC4=CC(=O)C=C[C@]4(C)[C@H]3[C@@H](O)C[C@@]21C [prednisolone-acetate] (10 µM)	-0.148	108% (inactive)
CC1(CN)Cc2ccccc2C1 (10 µM)	0.0351	112% (inactive)
Oc1nc(O)c2cn[nH]c2n1 [oxypurinol] (10 µM)	-0.157	111% (inactive)
c1ccc(C2CN3CCSC3=N2)cc1 (stereo not drawn) [tetramisole] (10 µM)	0.191	104% (inactive)
Cc1cc2c(N3CCCC3)nc(N3CCCC3)nc2n1C (10 µM)	0.452	75% (inactive)
C/C(=N\c1ccccc1N)c1c(C)cc(=O)n(O)c1O (10 µM)	-0.169	107% (inactive)
